Screening results: PubChem, National Center for Advancing Translational Sciences (NCATS)
Tb PYK inh: blocks Trypanosoma brucei pyruvate kinase. Q57TT1. TbPYK enzyme, Kinase-Glo Plus ATP luminescence, 45 min. Potency, µM (titrated, usually from 76.8 µM), for inactives: at the highest dose activity, negative = inhibition, actives largely listed as inhibitors. 410,000 tested, 0.12% active. AID 624173; note: potency is the fitted concentration of half-maximal effect; % is set by controls: 0 for no effect and ±100 for the full control effect; nearly all actives have a fitted effect of over 50% in size
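Enzyme and substrate buffer are dispensed first and compound is pin-transferred. ADP at 130 uM final then starts the reaction, which runs 45 min at room temperature. Detection reagent is added for 10 min before luminescence is imaged.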
CHX counter: counter-screen for Shiga toxin inhibitors: cycloheximide protein synthesis inhibition. cell reporter, cycloheximide protein synthesis inhibition counterscreen. max response, %. 300,000 tested, 12% active; in the data active = max response mostly above about 13%, no sharp cut-off; inactive = mostly below about 14%; note: read at 38.3 µM for the half of the compounds with a filed dose; 0% is about no effect
NS1 function inh: influenza NS1 inhibition; Potency, µM (doses to about 46.1 µM), for inactives: at the highest dose activity, positive = more growth; 270,000 tested, 0.4% active; AID 2326; calls by dose curve; note: potency is the fitted concentration of half-maximal effect; actives are rising curves; nearly all actives have a fitted effect of over 50% in size
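Read-out: OD600 growth recovery of NS1-expressing budding yeast. Cells grown overnight at 30C in -URA glucose medium, washed, resuspended and diluted 1:100 in 2% galactose assay medium, pH 6.0. Same strain lacking NS1 served as positive control.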
LmPK inhibitor: blocks Leishmania mexicana pyruvate kinase activity | AID 1721 | 290,000 tested, 0.37% active | purified LmPK, Kinase-Glo ATP luminescence, 1 h | Potency, µM (series often up to 57.5 µM), for the others: at the top dose activity change, negative = inhibition, most hits filed as inhibitors; note: potency is the fitted concentration of half-maximal effect; % is set by controls: 0 for no effect and ±100 for the full control effect
Target sequence (Q27686 whole entry, looked up): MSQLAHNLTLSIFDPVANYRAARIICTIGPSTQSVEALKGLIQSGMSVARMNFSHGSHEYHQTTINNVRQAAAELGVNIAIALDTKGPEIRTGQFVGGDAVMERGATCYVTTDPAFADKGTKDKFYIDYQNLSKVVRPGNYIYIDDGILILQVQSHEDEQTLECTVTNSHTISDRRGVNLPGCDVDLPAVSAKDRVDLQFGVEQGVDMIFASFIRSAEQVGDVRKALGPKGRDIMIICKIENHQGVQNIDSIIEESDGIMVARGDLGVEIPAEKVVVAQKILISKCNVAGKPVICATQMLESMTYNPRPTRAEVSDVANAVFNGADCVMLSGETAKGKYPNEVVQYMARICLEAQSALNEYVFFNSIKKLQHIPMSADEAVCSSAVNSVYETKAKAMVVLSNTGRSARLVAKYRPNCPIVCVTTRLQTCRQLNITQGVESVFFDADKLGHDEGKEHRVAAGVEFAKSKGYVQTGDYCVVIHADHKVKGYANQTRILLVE
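Pyruvate kinase activity monitored as ATP production (luciferase luminescence). Conditions: 0.1 nM enzyme, 0.5 mM PEP, 0.1 mM ADP, 1 h, RT; normalized against uninhibited and no-enzyme wells.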
SARS PLpro yeast: blocks SARS-CoV papain-like protease in a yeast assay. 330,000 tested, 0.19% active. AID 485353. S. cerevisiae expressing SARS-CoV PLpro, growth rescue. Potency, µM (series often up to 32.9 µM), inactives show at the highest dose activity, positive = growth rescue, most hits filed as activators; calls by dose curve; note: potency is the fitted concentration of half-maximal effect; 0% is about no effect; nearly all actives have a fitted effect of over 55% in size
Shiga inhibitor: blocks Shiga toxin action in Vero cells. AID 2315. Vero cells, Shiga toxin protein synthesis inhibition reporter. 290,000 tested, 9.2% active. inhibition, % at 38.7 µM; in the data active = inhibition mostly above about 28%, no sharp cut-off; inactive = mostly below about 43%; note: 0% is about no effect
* hit, by the source's call; ? = inconclusive; . = no result given; [ ] = another dose, or the depositor's remark. Only a selection was taken, and hits are over-represented in it overall. Unless noted, calls come from the whole dose curve; as a rule, active = well fitted curve in the direction sought with a large enough effect; inconclusive = small, poorly fitted or top-dose-only effect, or another doubt; inactive = no such curve, though single readings can be large; an effect the other way counts as inactive or inconclusive.

SMILES | Tb PYK inh | CHX counter | NS1 function inh | LmPK inhibitor | SARS PLpro yeast | Shiga inhibitor
Cc1cccc(NC(=O)c2ccc([N+](=O)[O-])s2)n1 | 0.6% | 60.6* | -27.0% | 0.5% | -10.3% | 61.4*
CCc1cc(C(=O)COc2ccccc2F)c(O)cc1O | 11.6% | 27.6* | -46.9% | 0.8% | -24.0% | 15.8
O=C1NC2(C=Cc3c(ccc4ccccc34)O2)Oc2ccccc21 (configuration not stated) | 5.4% | 31.2* | -50.8% | -5.0% | -3.5% | 84.1*
COc1cc(OC)c(NC(=O)c2nnn(Cc3ccc(C)cc3)c2N)cc1Cl | -3.9% | . | . | . | . | .
Brc1ccc(-c2csc(-c3ccncc3)n2)cc1 | -1.8% | 17.3 | -12.7% | 6.1% | -34.0% | 41.6*
COCCn1c(C)cc(O)c(C(c2ccccc2)N2CCC(C)CC2)c1=O (configuration not stated) | 2.1% | . | . | . | . | .
O=C(CC(c1ccccc1)c1ccccc1)NCC1CCCO1 (configuration not stated) | -6.2% | -3.5 | -4.5% | 0.5% | 0.8% | -15.7
COc1ccc(C2=Nn3c(nnc3-c3ccc(OC)cc3OC)SC2)c(OC)c1 | . | -3.7 | . | . | . | -8.7
Cc1cc(C)c(C#N)c(SCc2nc3ccccc3[nH]2)n1 | -6.6% | 35.6* | -59.8% | 1.5% | -4.9% | 93.9*
COc1cc(OC)cc(C(=O)NC(C(=O)Nc2ccc3c(c2)OCCO3)C(C)C)c1 (configuration not stated) | -4.5% | . | . | . | -2.8% | .
O=C(Cc1ccc(N(CCCl)CCCl)cc1)NC(Cc1ccc(Cl)cc1)C(=O)O (configuration not stated) | 6.4% | -1.6 | 13.6% | -1.3% | -6.6% | -10.9
Cn1cc(C(=O)Nc2ccccn2)c(=O)c2ccccc21 | 0.7% | 19.7* | 1.7% | -1.4% | 1.4% | 47.3*
Cc1ccc(-c2[nH]ncc2C(=O)c2ccc(Br)cc2)c(O)c1 | -7.1% | 11.0* | -44.7% | 3.3% | -6.2% | 18.9
COc1ccc(NC(=O)C2CC(c3c(F)cccc3Cl)=NO2)cc1 (configuration not stated) | 5.7% | 17.5* | -7.8% | 5.2% | -4.7% | .
O=S1(=O)[C@H]([C@H]2CC3c4ccccc4C2c2ccccc23)[C@@H](N2CCCCC2)[C@@H]1c1ccccc1 | . | . | -2.8% | . | . | .
O=C(Nc1ccc(Cl)cc1)Nc1ccc2c(c1)OCO2 | 6.1% | 76.4* | -2.4% | -10.2% | -1.9% | 79.8*
CC1(C)Cc2ccccc2-c2n[nH]c(=S)n21 | 2.82µM* | -4.1 | 5.3% | 7.08µM* | ? | 14.8
CCCc1nnc(SCC(=O)Nc2nc(C)cs2)n1CCOC | 5.4% | 10.1 | 8.1% | -7.7% | -4.9% | 23.1
COc1ccc(C2CC2/C(=N/O)c2ccccc2)cc1 (configuration not stated) | -25.0% | 31.2* | . | -3.8% | -4.2% | 44.9
CCCCN=C1NN=C(c2cccc([N+](=O)[O-])c2)CS1 | -12.4% | 24.3* | . | -0.3% | 0.0% | 83.6*
Cc1cccc(NC(=O)c2cc(S(=O)(=O)NCc3ccc4c(c3)OCO4)ccc2F)c1C | -5.3% | . | . | . | . | .
Oc1ccccc1C=NNC(=S)NC1CC2C=CC1C2 (configuration not stated) | -5.6% | . | . | . | . | .
COc1ccc(/C=C2\CCC(C3CCCC3)C2=O)cc1Cn1cccn1 (configuration not stated) | -1.6% | 0.9 | 4.4% | 2.8% | -4.0% | 2.6
Cc1occc1-c1nnc(SCC(=O)Nc2nccs2)n1Cc1ccco1 | -5.3% | 1.0 | -0.8% | 3.8% | -3.9% | -5.8
CCCn1cnc2c(oc3ccccc32)c1=O | 1.9% | 29.3* | -1.5% | -1.8% | -3.0% | 38.9*
SMILES | Tb PYK inh | CHX counter | NS1 function inh | LmPK inhibitor | SARS PLpro yeast | Shiga inhibitor
CCc1cnc2c(c1SCC(=O)Nc1ccc(C(=O)OC)cc1)c(=O)n(C)c(=O)n2C | 1.6% | . | . | . | . | .
COCCNc1c(-c2ccc(OC)cc2)nc2ccc(Cl)cn12 | -7.2% | 29.1 | -7.6% | -1.8% | -1.1% | 61.7*
CCCSc1nnc(NC(=O)c2ccco2)s1 | 0.6% | 24.4* | . | 0.0%[11.5 µM] | -4.8% | 108.8*
O=C1CC(/C=C/c2ccco2)=Nc2ccccc2N1 | -10.4% | -2.4 | ? | 1.6% | 2.3% | -10.3
O=C(Nc1ccc([N+](=O)[O-])cc1)Nc1ccc2c(c1)OCCO2 | 1.2% | 55.0* | . | 5.6% | 4.8% | 128.8*
O=C(CSc1nnc(-c2ccccn2)o1)Nc1ccccc1F | -0.9% | 25.5* | 6.9% | -9.2% | -11.8% | 73.5*
COc1ccc(C(=O)COC(=O)c2ccco2)cc1 | -15.4% | 43.4* | -0.3% | ? | -2.5% | 50.4*
Cc1ccc(N2CC(C(=O)Nc3cccc(C(=O)NC4CC4)c3)CC2=O)cc1 (configuration not stated) | -1.2% | . | . | . | -5.6% | .
CN(C)C[C@@H](O)c1ccc(Cl)c2ccccc12 | . | . | -10.1% | . | . | .
Cc1c(C(=O)N2CCCC2)oc2ccc(Br)cc12 | 0.9% | 34.8* | -67.8% | -8.3% | -6.3% | 42.2*
O=C(Nc1cccc(C(F)(F)F)c1)c1csc([C@@H]2O[C@H](CO)[C@@H](O)[C@H]2O)n1 | 0.6% | . | . | . | . | .
CC1CC(C)CN(c2ncnc3c2cnn3C)C1 (configuration not stated) | 0.0% | -3.3 | . | 3.4%[11.5 µM] | -6.5% | 16.9
Fc1cccc(NC(=S)NCCc2ccccc2)c1 | -1.8% | 45.4* | -24.4% | 2.2% | ? | 96.3*
O=C(NC1CCCC1)c1cc2ccccc2o1 | -8.4% | 39.9* | -14.5% | -8.0% | -0.6% | 55.7*
CC(=O)Nc1ccc(S(=O)(=O)Nc2cccc(-c3cn4c(n3)SCC4)c2)cc1 | -0.6% | -2.6 | . | 3.8%[11.5 µM] | 3.9% | -4.1
Clc1nssc1=Nc1nncs1 | 5.01µM* | . | . | . | 3.2% | .
CCOc1ccccc1CNC(=O)c1ccc2nc(Cc3ccc(OC)cc3)oc2c1 | -6.5% | . | . | . | . | .
COc1cccc(C(=O)Nc2ccc(NC(C)=O)cc2)c1 | -0.8% | 28.4* | 5.8% | ? | 2.9% | 62.3
CC1CCCN(c2ncnc3c2cnn3-c2ccc(F)cc2)C1 (configuration not stated) | 1.5% | . | . | . | . | .
Cc1cccc(NC(=O)c2ccc([N+](=O)[O-])o2)n1 | -2.3% | 24.5* | -33.0% | 1.7% | -7.0% | 32.9
O=C(Cn1cc(C(=O)C2CC2)c2ccccc21)NCc1ccccc1 | -4.8% | 34.4* | 14.4% | 11.8% | 8.1% | 52.7*
NC(=O)Cn1cc(C(=O)COc2ccccc2)c2ccccc21 | . | -5.0 | 3.0% | 0.1% | 0.3% | -4.4
Cc1c(N=Nc2ccc(O)cc2)c(=O)n(-c2ccccc2)n1C | 1.5% | -1.4 | 19.5% | 1.1% | 0.3% | -8.2
CCCN(C(=O)Cn1cnc2sc(C)c(S(=O)(=O)N3CCN(c4ncccn4)CC3)c2c1=O)c1cccc(C)c1 | -3.6% | . | . | . | . | .
CCOC(=O)/C(C#N)=C/c1ccc(-c2ccc(C)cc2)o1 | 0.3% | . | . | . | . | .
O=C(NCC1CCCCC1)c1ccc(F)cc1Cl | 4.6% | 57.0* | -13.0% | -5.2% | 1.7% | 89.0*
